In PubChem BioAssay:
Active and inactive are the calls of the source.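 How the source made its calls, unless noted: active means visual image review flags a hit and inhibition of aggregation exceeds 20%; inconclusive means visual hit but inhibition at or below 20%; inactive means no hit on visual image review.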

Legend:
[1] = inhibitors of TNFa-induced NFkB p65 translocation, primary screen, imaging, HUVEC, MLSMR starter and 10KST1 sets (AID 438;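 active means inhibition above 20% together with a positive visual image hit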;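 further: compound added about 3h40 before a 20 min TNFalpha stimulation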;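 on inhibition: signal is the nuclear over cytoplasmic p65 intensity ratio per well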); conditions: HUVEC TNFa-induced p65 nuclear translocation; cell count: measured here: nuclei count (cytotoxicity indicator), at 2.08 µM; inhibition: at 2 µM, stronger effect = higher value, 0% TNFa-plus-vehicle, 100% no-TNFa wells
[2] = reduction of polyQ htt aggregates in cells – imaging, exon1htt(103Q)mCFP cells, high-content imaging, primary screen (AID 483); conditions: exon1htt(103Q)mCFP cell line, aggregate imaging, at 2 µM; inhibition of aggregation: stronger effect = higher value; nuclei count: measured here: cell count, toxicity;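 further: compound exposure lasted 3 days before fixation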;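 on nuclei count: percent of the per-plate median nuclei count of sample wells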
[3] = endothelial E-selectin expression blockers – imaging, HUVEC, immunofluorescence, MLSMR starter and 10KST1 sets, primary screen (AID 487;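 active means visually confirmed hit in the image check and inhibition above 20%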;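 on inhibition: signal is fraction of cell area covered by stained E-selectin grains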;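 on nuclei count: 100% = median nuclei count of all wells on the same plate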); conditions: HUVEC TNFalpha-induced E-selectin immunofluorescence imaging, at 2 µM; inhibition: stronger effect = higher value; nuclei count: measured here: cell number, toxicity
[4] = target: Voltage-gated potassium channel subunit beta-2 (Rattus norvegicus) (UniProt P62483); test: inhibitors of rat Kvbeta2 reductase activity – biochemical, NADPH fluorescence, primary screen (AID 622;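 active means fluorescence slope higher than the sample average by over 3 SD, cut at about -0.22 in these data, passing the limit was not always enough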;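 further: slope of raw intensity against log time taken from 70 to 1610 s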); conditions: recombinant KvBeta, 4-cyanobenzaldehyde reduction, at 10 µM, stronger effect = higher value
[5] = target: Voltage-gated potassium channel subunit beta-2 (Rattus norvegicus) (UniProt P62483); test: enhancers of rat Kvbeta2 NADPH turnover – biochemical, NADPH fluorescence, primary screen (AID 623;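 active means NADPH fluorescence slope more negative than the mean of all samples by about 3 SD, 99.7% confidence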;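 further: fluorescence intensity change per second fitted from 20 to 320 s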); conditions: Recombinant KvBeta, NADPH fluorescence decrease slope, 10 min; at 10 µM; stronger effect = lower value
[6] = target: Alpha-2C adrenergic receptor (Homo sapiens) (UniProt P18825); test: compounds altering alpha2C-coupled GIRK flux – cell-based, HEK293 alpha2C/GIRK1/2, thallium flux, primary screen (AID 624;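 active means fluorescence slope after compound addition differing from the mean of all screened samples at 99.7% confidence, in either direction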;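 further: slope of fluorescence ratio to pre-addition baseline per second over 15 to 24 s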); conditions: thallium flux BTC fluorescence, at 10 µM, actives lie on both sides
[7] = blockers of RIG-like receptor reporter activation – cell-based, Sendai virus stimulus, luciferase, 10K MLSCN set, TLR/RLR signaling modifier project, primary screen (AID 602276;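 active means inhibition at or above 50% at 10 µM; inactive means inhibition below 50%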;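 further: firefly luciferase from ISG56 promoter only with Renilla not read in this screen; 0% = Sendai virus plus DMSO and 100% = medium plus DMSO without virus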); conditions: HEK293 RL24 IRF3 luciferase reporter, at 10 µM, stronger effect = higher value
[8] = TLR3 IRF3 reporter activation blockers – cell-based, poly I:C stimulus, luciferase, 10K MLSCN set, primary screen (AID 602277;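 active means inhibition of the reporter signal at or above 50%; inactive means inhibition below 50%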); conditions: HEK293-TLR3 RL24 IRF3 luciferase reporter, at 10 µM, stronger effect = higher value

Sequence of Voltage-gated potassium channel subunit beta-2 (Rattus norvegicus) (P62483 whole entry, looked up): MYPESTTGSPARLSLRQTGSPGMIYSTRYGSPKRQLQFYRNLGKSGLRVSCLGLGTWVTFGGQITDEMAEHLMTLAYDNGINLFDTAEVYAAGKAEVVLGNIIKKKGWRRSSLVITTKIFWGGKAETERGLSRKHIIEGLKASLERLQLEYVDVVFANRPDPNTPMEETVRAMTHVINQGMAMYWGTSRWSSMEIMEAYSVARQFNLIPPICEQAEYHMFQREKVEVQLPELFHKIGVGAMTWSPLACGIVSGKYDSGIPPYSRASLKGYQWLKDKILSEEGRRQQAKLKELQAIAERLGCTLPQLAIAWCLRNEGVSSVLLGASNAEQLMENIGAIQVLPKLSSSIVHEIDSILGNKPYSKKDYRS
Sequence of Alpha-2C adrenergic receptor (Homo sapiens) (P18825 whole entry, looked up): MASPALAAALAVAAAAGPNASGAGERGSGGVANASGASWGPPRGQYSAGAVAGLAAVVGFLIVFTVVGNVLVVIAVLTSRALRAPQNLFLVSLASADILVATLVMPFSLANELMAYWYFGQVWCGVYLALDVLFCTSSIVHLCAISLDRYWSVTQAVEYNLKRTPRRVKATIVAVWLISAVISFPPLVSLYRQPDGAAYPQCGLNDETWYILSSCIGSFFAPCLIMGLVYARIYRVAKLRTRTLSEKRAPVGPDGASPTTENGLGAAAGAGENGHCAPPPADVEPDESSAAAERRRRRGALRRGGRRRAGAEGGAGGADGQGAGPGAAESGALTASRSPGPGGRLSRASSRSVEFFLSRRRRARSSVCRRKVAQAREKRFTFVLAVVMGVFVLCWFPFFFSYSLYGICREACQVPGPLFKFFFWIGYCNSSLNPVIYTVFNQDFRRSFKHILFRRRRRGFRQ

Row | SMILES | cell count [1] | inhibition [1] | inhibition of aggregation [2] | nuclei count [2] | inhibition [3] | nuclei count [3] | fluorescence slope [4] | NADPH fluorescence slope [5] | slope [6] | inhibition [7] | inhibition [8]
1 | O=C(CN(Cc1ccc2c(c1)OCO2)C(=O)CNS(=O)(=O)c1ccccc1)NCc1ccco1 | 869 | 9% (inactive) | -9.2% (inactive) | 108% | -3.6% (inactive) | 98.7% | -0.356 (inactive) | 8e-07 (inactive) | 0.00553 (inactive) | 15.7% (inactive) | 36.2% (inactive)
2 | CCC(CC)C(=O)NCCc1cc2ccc(C)cc2[nH]c1=O | 643 | 0.5% (inactive) | 3% (inactive) | 117% | -15.4% (inactive) | 111% | -0.556 (inactive) | -3.5e-05 (inactive) | 0.00557 (inactive) | 14.3% (inactive) | 26.1% (inactive)
3 | O=C1CC(C(=O)Nc2ccc(Br)cc2)C2(CCCC2)O1 (centres undefined) | 630 | -4.1% (inactive) | -3.7% (inactive) | 102% | -70% (inactive) | 98.1% | -0.406 (inactive) | -3e-05 (inactive) | 0.00668 (inactive) | 16.6% (inactive) | 11.8% (inactive)
4 | CCN(CCCNC(=O)CCNC(=O)Cn1ccc2ccccc2c1=O)c1ccccc1 | 393 | 4.5% (inactive) | -6.3% (inactive) | 103% | -106% (inactive) | 118% | -0.441 (inactive) | -8.2e-06 (inactive) | 0.00588 (inactive) | -0.268% (inactive) | -15.2% (inactive)
5 | COc1ccc(-n2c(=O)c3c4c(sc3n3cnnc23)CC(C)CC4)cc1 (centres undefined) | 370 | 0.2% (inactive) | -5.1% (inactive) | 80.3% | -108% (inactive) | 116% | -0.46 (inactive) | -4.9e-05 (inactive) | 0.00768 (inactive) | 23.9% (inactive) | 2.31% (inactive)
6 | O=C(O)C1CCCN1C(=O)c1cccs1 (centres undefined) | 367 | -18.4% (inactive) | -4.2% (inactive) | 105% | -53% (inactive) | 117% | -0.487 (inactive) | -7.9e-05 (inactive) | 0.00489 (inactive) | 5.87% (inactive) | 10.7% (inactive)
7 | C=CCn1c(-c2cccs2)nc2nc3ccccc3nc21 | 546 | -5.4% (inactive) | -7.5% (inactive) | 90.1% | -77.5% (inactive) | 141% | -0.602 (inactive) | 4.4e-06 (inactive) | 0.0057 (inactive) | -3.42% (inactive) | 2.94% (inactive)
8 | CCc1ccc(NC(=O)c2cccnc2)cc1 | 337 | -3.8% (inactive) | 23.7% (inactive) | 88% | -14.1% (inactive) | 110% | -0.429 (inactive) | -2.2e-05 (inactive) | 0.00479 (inactive) | -27% (inactive) | -80.3% (inactive)
9 | CC1CCCc2sc3nc(NCc4ccco4)n4ncnc4c3c21 (centres undefined) | 335 | 7.7% (inactive) | 8.4% (inactive) | 17.7% | 5.2% (inactive) | 112% | -0.514 (inactive) | -9.2e-06 (inactive) | 0.00555 (inactive) | 2.57% (inactive) | -0.465% (inactive)
10 | CC(=O)NC(Cc1cc(C)ccc1C)C(=O)N1CCN(C(=O)Nc2ccc(C(C)=O)cc2)CC1 (centres undefined) | 324 | -2.1% (inactive) | -26% (inactive) | 106% | -23.1% (inactive) | 99.8% | -0.378 (inactive) | -4.4e-05 (inactive) | 0.00656 (inactive) | 2.34% (inactive) | -13% (inactive)
11 | O=C(NC1CCCCC1)n1c(=O)oc2ccc(Cl)cc21 | 666 | 13.9% (inactive) | -4.2% (inactive) | 103% | 23.4% (inactive) | 107% | -0.622 (inactive) | -3.6e-05 (inactive) | 0.00609 (inactive) | -1.88% (inactive) | -13.8% (inactive)
12 | Cc1c(C(=O)NCc2cccnc2)oc2ccc(S(=O)(=O)N3CCCCC3)cc12 | 614 | -17% (inactive) | 37.3% (active) | 117% | -47.2% (inactive) | 107% | -0.448 (inactive) | -0.000103 (inactive) | 0.00545 (inactive) | 19.5% (inactive) | 21.4% (inactive)
13 | CC(C)Cc1nc(S(=O)(=O)c2ccc(Cl)cc2)c(N2CCOCC2)o1 | 570 | -12.7% (inactive) | -12.7% (inactive) | 119% | -14.6% (inactive) | 105% | -0.612 (inactive) | -4.1e-05 (inactive) | 0.00543 (inactive) | 13.7% (inactive) | 12.7% (inactive)
14 | Cc1cccc(NC(=O)Nc2cccc(C#N)c2)n1 | 907 | -1.7% (inactive) | 10.2% (inactive) | 112% | -77.1% (inactive) | 121% | -0.567 (inactive) | -3.2e-05 (inactive) | 0.00605 (inactive) | -22.3% (inactive) | -135% (inactive)
